We go through 72 compounds from PubChem BioAssay AID1259421 (Broad Institute, 2018).

“And” between values parts separate entries of the source, which are not always exact repeats. Identical values can stand only once. In all, about 6,400 compounds went through this assay and about 610 (9.5%) were called active. This is one part of a sample in which actives are shown more often than they occur. Cut-off read from the data, not from the text of the source: active = activity change below about -70%; inconclusive = no clear call, values can overlap the other calls; inactive = above that. More than one record can exist for a structure, and the calls need not agree.

The nature of this experiment: Toxoplasma gondii ME49Luc growth in HeLa cells, luciferase, no IFN-y, primary screen (AID 1259421). To be noted: T. gondii ME49Luc in HeLa, 72 h, stronger effect = lower value, concentration not given here.
Take `CN1c2cc(O)c(N=NC(N)=O)cc2CC1S(=O)(=O)O` (configuration not stated): the activity change, negative = inhibition is -1.43% (inactive).
As for `CCCCCCCCCC(=O)N[C@@H](Cc1c[nH]c2ccccc12)C(=O)N[C@H](CC(N)=O)C(=O)N[C@@H](CC(=O)O)C(=O)N[C@@H]1C(=O)NCC(=O)N[C@@H](CCCN)C(=O)N[C@@H](CC(=O)O)C(=O)N[C@H](C)C(=O)N[C@@H](CC(=O)O)C(=O)NCC(=O)N[C@H](CO)C(=O)N[C@@H]([C@@H](C)CC(=O)O)C(=O)N[C@@H](CC(=O)c2ccccc2N)C(=O)O[C@@H]1C`, the activity change, negative = inhibition was 5.37% (inactive).
As to `CCC(C)C(=O)OC1CC(C)C=C2C=CC(C)C(CCC(O)CC(O)CC(=O)O)C21` (configuration not stated), the activity change, negative = inhibition was 7.4% (inactive).
`CC(=O)N[C@H]1[C@H]([C@H](O)[C@H](O)CO)OC(C(=O)O)=C[C@@H]1N=C(N)N`: the activity change, negative = inhibition was 10.9% (inactive).
Regarding `CCCCC[C@@H](O)[C@H]1C(=O)O[C@H](C)[C@@H](O)/C=C/C=C/C=C/C=C/C=C(\C)[C@@H](O)C[C@H](O)C[C@H](O)C[C@H](O)C[C@H](O)C[C@H](O)C[C@@H]1O`, the activity change, negative = inhibition was 2.49% (inactive).
For `CC[C@@H](Nc1c(Nc2cccc(C(=O)N(C)C)c2O)c(=O)c1=O)c1ccc(C)o1`, the activity change, negative = inhibition is -16.5% (inactive).
To `C=CC(=O)Nc1cc(Nc2nccc(-c3cn(C)c4ccccc34)n2)c(OC)cc1N(C)CCN(C)C` belongs -63.1% (inactive).
On to `O=C(Nc1cccc2c(=O)cc(-c3nn[nH]n3)oc12)c1ccc(OCCCCc2ccccc2)cc1`, for which the activity change, negative = inhibition was 3.35% (inactive) and 13.6% (inactive).
Take `Cc1cc(CC(C)CC(C)(C)C)n(O)c(=O)c1` (configuration not stated): the activity change, negative = inhibition was -84.1% (active).
On to `O=C(c1ccc(OCCN2CCCCC2)cc1)c1c(-c2ccc(O)cc2)sc2cc(O)ccc12`, for which the activity change, negative = inhibition was -9.78% (inactive) and -5.73% (inactive).
With `CC12C=CCC1C1CCC3CC(=O)CCC3(C)C1CC2` (configuration not stated), the activity change, negative = inhibition is 14.3% (inactive).
The same measure for `Fc1ccc2c(CCNCc3cccc(OCC(F)(F)C(F)F)c3)c[nH]c2c1`: 38.3% (inactive); for `Cc1ccc(C(=O)Nc2ccc(CN3CCN(C)CC3)c(C(F)(F)F)c2)cc1C#Cc1cnc2[nH]ncc2c1`: -89.3% (active).
On to `CC(C)C[C@H](NC(=O)[C@@H](O)[C@H](N)Cc1ccccc1)C(=O)O`, for which the activity change, negative = inhibition was -0.518% (inactive) and 15% (inactive).
As for `c1cncc(CN2CCC(n3ncc4c(N5CCOCC5)nc(-c5ccc6[nH]ccc6c5)nc43)CC2)c1`, the activity change, negative = inhibition is -77.6% (active).
With `CCCC(CCC)C(=O)Nc1ccn([C@@H]2O[C@H](CO)[C@@H](O)C2(F)F)c(=O)n1`, the activity change, negative = inhibition was -1.71% (inactive).
Regarding `COc1cc2c(cc1OC)CN(CCc1ccc(NC(=O)c3cccc4c(=O)c5cccc(OC)c5[nH]c34)cc1)CC2`, the activity change, negative = inhibition was -79.7% (active).
Regarding `C[C@@H](N)c1ccc(C(=O)Nc2ccnc3[nH]ccc23)cc1`, the activity change, negative = inhibition was -3.01% (inactive).
As for `C#C[C@]1(O)CCC2C3CCC4=Cc5oncc5C[C@]4(C)C3CC[C@@]21C` (some centres not stated), the activity change, negative = inhibition is -82.2% (active) and -83.7% (active).
Take `CC(C)NC[C@@H](C(=O)N1CCN(c2ncnc3c2[C@H](C)C[C@@H]3O)CC1)c1ccc(Cl)cc1`: the activity change, negative = inhibition is 9.17% (inactive).
On to `CCCCCCCCCCCCCCCCCCCCCC(=O)O`, for which the activity change, negative = inhibition is -1.78% (inactive).
For `CC(=O)O[C@H]1C(=O)[C@@]2(C)C([C@H](OC(=O)c3ccccc3)[C@]3(O)C[C@H](OC(=O)[C@H](O)[C@@H](NC(=O)c4ccccc4)c4ccccc4)C(C)=C1C3(C)C)[C@]1(OC(C)=O)CO[C@@H]1C[C@@H]2O` (some centres not stated), the activity change, negative = inhibition is -86.6% (active) and -77.4% (active).
As to `N[C@@]1(C(=O)O)CS(=O)(=O)[C@H]2[C@H](C(=O)O)[C@H]21`, the activity change, negative = inhibition was 8.77% (inactive).
`CO[C@H]1/C=C\C=C(/C)C(=O)NC2=CC(=O)C(NCCN(C)C)=C(C[C@@H](C)C[C@H](OC)[C@H](O)[C@@H](C)/C=C(\C)[C@@H]1OC(N)=O)C2=O`: the activity change, negative = inhibition was -69.9% (inactive) and -80.4% (active).
For the compound `Cc1nc2sccn2c(=O)c1CCN1CCC(=C(c2ccc(F)cc2)c2ccc(F)cc2)CC1`, the activity change, negative = inhibition is -60.2% (inactive) and 18.5% (inactive).
On to `OC(CCl)CN1CC[N+]2(CC1)CC[N+]1(CCN(CC(O)CCl)CC1)CC2` (configuration not stated), for which the activity change, negative = inhibition is 9.78% (inactive).
In the case of `O=C1[C@@H]2[C@H]3CC[C@H](C3)[C@@H]2C(=O)N1CCCCN1CCN(c2ncccn2)CC1`, the activity change, negative = inhibition was 8.23% (inactive).
For the compound `C[n+]1cccc(C(=O)O)c1`, the activity change, negative = inhibition was 14.5% (inactive).
Take `N=C(N)S/C=C\C(=O)O`: the activity change, negative = inhibition is 28% (inactive).
Regarding `COCCCCC(=NOCCN)c1ccc(C(F)(F)F)cc1`, the activity change, negative = inhibition was 4.87% (inactive).
In the case of `NC(=O)CC[C@H](NC(=O)Cc1ccccc1)C(=O)O`, the activity change, negative = inhibition is 16.1% (inactive).
`C=C1[C@H]2CC[C@@]3(C)[C@H](c4ccoc4)OC(=O)C[C@]13O[C@H]1C[C@H](O)C(C)(C)[C@H](CC(=O)OC)[C@]12C`: the activity change, negative = inhibition was -4.68% (inactive).
On to `CN1CC[C@H](c2c(O)cc(O)c3c(=O)cc(-c4ccccc4Cl)oc23)[C@H](O)C1`, for which the activity change, negative = inhibition was -83.7% (active).
The same measure for `Cn1cnc2c(NCc3ccccc3)nc(NCCO)nc21`: 10.2% (inactive); for `COc1ccc(-c2cc(=O)c3c(O)c(OC)c(O)cc3o2)cc1OC`: 48.9% (inactive); for `CCOC(=O)c1cnc[nH]1`: 7.3% (inactive).
For the compound `CC(=O)O[C@@H]1CC[C@@]2(C)C(CC[C@]3(C)C2C(=O)C=C2[C@@H]4[C@@H](C)[C@H](C)CC[C@]4(C)CC[C@]23C)[C@@]1(C)C(=O)O` (some centres not stated), the activity change, negative = inhibition was -14.9% (inactive).
As to `NC(N)=NCCN1CCCCCCC1`, the activity change, negative = inhibition was 8.88% (inactive).
The same measure for `COc1c(-c2ccc3cc(NS(C)(=O)=O)ccc3c2)cc(-n2ccc(=O)[nH]c2=O)cc1C(C)(C)C`: 17.6% (inactive).
For `COc1ccccc1N1CCN(CCCCNC(=O)c2ccc3ccccc3c2)CC1`, the activity change, negative = inhibition is -12.8% (inactive).
`CC(=O)N[C@@H](Cc1ccccc1)C(=O)O`: the activity change, negative = inhibition is 16.5% (inactive).
Regarding `N#CC[C@@H](C1CCCC1)n1cc(-c2ncnc3[nH]ccc23)cn1`, the activity change, negative = inhibition was 1.99% (inactive).
The same measure for `COc1ccc2cc1Oc1ccc(cc1)C[C@H]1c3cc(c(OC)cc3CCN1C)Oc1c(OC)c(OC)cc3c1[C@H](C2)N(C)CC3`: -77.3% (active) and 18.9% (inactive); for `O=c1c(-c2ccc(O)cc2)coc2c(C3O[C@H](CO)[C@@H](O)[C@H](O)[C@H]3O)c(O)ccc12` (some centres not stated): -5.75% (inactive).
Turning to `CC(C)c1c(O)ccc2c1CCC1C(C)(C)CCC[C@]21C` (some centres not stated), the activity change, negative = inhibition was 25.1% (inactive).
To `Cc1c(C(=O)Nc2ccc(N3CCC(N4CCOCC4)CC3)c(C#N)c2)cnn1-c1ccc(Cl)cc1` belongs -92.1% (active); to `NC(=O)c1ccc([N+](=O)[O-])cc1Cl`, 17.4% (inactive) and 18.6% (inactive).
On to `C[C@H]1CNCCCN1S(=O)(=O)c1cccc2cncc(F)c12`, for which the activity change, negative = inhibition was -2.52% (inactive).
For the compound `CN(C)N(C)C(=O)[C@@]1(Cc2ccccc2)CCCN(C(=O)[C@@H](Cc2c[nH]c3ccccc23)NC(=O)C(C)(C)N)C1`, the activity change, negative = inhibition is 17.2% (inactive).
Turning to `CCCCCCCCCCCC[C@H](C(=O)O)[C@@H](C)C(=O)O`, the activity change, negative = inhibition was 2.19% (inactive).
Consider `CC(/C=C/C(=O)NO)=C\[C@@H](C)C(=O)c1ccc(N(C)C)cc1`, for which the activity change, negative = inhibition was -69.6% (inactive).
The same measure for `O=C(O)c1cc(N=Nc2ccc(O)c(C(=O)O)c2)ccc1O`: 7.94% (inactive); for `CCc1cc2c(cc1N1CCC(N3CCOCC3)CC1)C(C)(C)c1[nH]c3cc(C#N)ccc3c1C2=O`: 16.2% (inactive).
In the case of `CO[C@H]1C=CO[C@@]2(C)Oc3c(C)c(O)c4c(O)c(c5c(nc6cc(C)ccn65)c4c3C2=O)NC(=O)/C(C)=C\C=C/[C@H](C)[C@H](O)[C@@H](C)C(O)[C@@H](C)[C@H](OC(C)=O)[C@@H]1C` (some centres not stated), the activity change, negative = inhibition was 2.45% (inactive).
On to `CCCc1c(OCCCCc2nn[nH]n2)ccc(C(C)=O)c1O`, for which the activity change, negative = inhibition was 3.01% (inactive).
Consider `CN1C/C=C/CCOc2cccc(c2)-c2ccnc(n2)Nc2cccc(c2)C1`, for which the activity change, negative = inhibition was -90% (active).
Consider `Cc1ccc(/C(=C/CN2CCCC2)c2ccccn2)cc1`, for which the activity change, negative = inhibition is -1.47% (inactive).
For `CCCC(=O)O[C@@]1(C(=O)COC(C)=O)CC[C@H]2[C@@H]3C[C@H](F)C4=CC(=O)C=C[C@]4(C)[C@]3(F)[C@H](O)C[C@@]21C`, the activity change, negative = inhibition is 6.24% (inactive).
`COc1c(C)c2c(c(O)c1C/C=C(\C)CCC(=O)O)C(=O)OC2`: the activity change, negative = inhibition is -74.4% (active) and -89.1% (active).
Take `C=CC(=O)N1CCCCC1`: the activity change, negative = inhibition is 4.09% (inactive).
In the case of `COc1ccc2c(c1)OCC(Cc1ccc(O)c(OC)c1)C2=O` (configuration not stated), the activity change, negative = inhibition was -0.0941% (inactive).
As to `CC1OC(OCC2OC(Oc3c(-c4ccc(O)c(O)c4)oc4cc(O)cc(O)c4c3=O)C(O)C(O)C2O)C(O)C(O)C1O` (configuration not stated), the activity change, negative = inhibition is -9.9% (inactive).
`COc1cc2ncnc(Nc3ccc(F)c(Cl)c3)c2cc1NC(=O)/C=C/CN1CCCCC1`: the activity change, negative = inhibition is -80.3% (active).
Take `Cc1ccccc1N=C(N)Nc1ccccc1C`: the activity change, negative = inhibition is 5.45% (inactive) and 4.9% (inactive).
Regarding `Cc1cc(N2CCN([C@@H]3CN[C@H](C(=O)N4CCSC4)C3)CC2)n(-c2ccccc2)n1`, the activity change, negative = inhibition is -3% (inactive).
`O=C1c2ccccc2C(=O)C1c1ccccc1`: the activity change, negative = inhibition is -3.55% (inactive).
`CC1(C)CCC(C)(C)c2cc(Cn3cccn3)c(/C=C/c3ccc(C(=O)O)cc3)cc21`: the activity change, negative = inhibition was 15.2% (inactive).
On to `O=C(NCCCN1CCOCC1)c1ccc(Cl)cc1`, for which the activity change, negative = inhibition is 10.9% (inactive).
As to `COc1ccccc1S(=O)(=O)Nc1ccc2c(c1)CN(C)C(=O)N2`, the activity change, negative = inhibition was 28.4% (inactive).
To `Clc1ccc(C(Cn2ccnc2)OCc2ccsc2Cl)c(Cl)c1` (configuration not stated) belongs -28.7% (inactive) and -2.79% (inactive); to `CCn1cc(-c2ccnc3[nH]c(-c4cccc(CN(C)C)c4)cc23)c(-c2ccc(NC(=O)N(C)C)cc2)n1`, -82.3% (active); to `CC(=O)[C@]1(O)Cc2c(O)c3c(c(O)c2[C@@H](O[C@H]2C[C@H](N)[C@H](O)[C@H](C)O2)C1)C(=O)c1ccccc1C3=O`, -72.5% (active) and -66% (inactive) and -71.5% (active).
